Values without a mark were called inactive. The source made the active and inactive calls. Calls follow the shape of the full dose curve. Numbered stars: 1 amine (or outer) side, 2 acyl side, 3 side chain; on linkers, the order of the positions; unused ones are H or OH. Bridge positions count the residues as written; N and C are the ends. Square brackets hold non-standard residues; d marks the D form. Peptide text beside a SMILES is read from it. I, II: the chains in the order shown. Actinocin(9to1) = Cc1c2oc3c(C)ccc(C(=O)[*:1])c3nc-2c(C(=O)[*:2])c(N)c1=O; NMeV = CN[CH](C(=O)O)C(C)C; Sar = CNCC(=O)O

Results on 37 compounds are retold here after PubChem BioAssay AID743326 (National Center for Advancing Translational Sciences (NCATS), 2014).

This test is described as follows: qHTS profiling of Chloroquine Analogs as inhibitors of Plasmodium falciparum (DD2) proliferation. Conditions: Potency: Plasmodium falciparum Dd2 proliferation inhibition; series mostly up to 28.7 µM; activity change, negative = inhibition: at the top concentration. From the text: Plasmodium falciparum is a virulent malarial parasite that kills 1-2 million people worldwide each year. Transmitted by mosquitoes, the sporozoite form of the parasite enters the blood stream to infect hepatocytes, where they become merozoites that infect red blood cells (erythrocytes). Within erythrocytes, merozoites begin a […] cycle of growth and division, after which the parasite is released to infect new red blood cells. Gametocytes, which form within erythrocytes as well, circulate in the bloodstream and are ingested by the mosquito, thereby completing the life cycle. To profile malarial isolates for differential chemical responses and to identify inhibitors of malarial growth, an assay that measures P. falciparum growth and replication within erythrocytes was employed. This assay uses a DNA binding fluorescent dye (SYBR Green) to detect parasite DNA following cell lysis. Because mature erythrocytes lack DNA, only Plasmodium-derived DNA is detected.
The SYBR Green viability assay was adapted from a method described previously (Plouffe et al., 2008). For screening 3 ul culture medium was dispensed into 1536 well black clear bottom plates (Aurora Biotechnologies) using a Multidrop Combi (Thermo Fisher Scientific Inc.), 23 nL compounds in DMSO were added by a pin tool (Kalypsys), and 5 ul of erythrocytes infected with P. falciparum (0.3% parasitemia, 2.5% hematocrit final concentration) were added. The plates were incubated at 37 C in a humidified incubator in 5% CO2 for 72 h, and 2 ul lysis buffer (20 mM Tris HCl, 10 mM EDTA, 0.16% saponin, 1.6% triton X, 10X SYBR Green I supplied as 10,000X […] by Invitrogen) was added to each well. The plates were mixed for 25 sec with gentle shaking and incubated overnight at room temperature in the dark. The following morning, fluorescence intensity at 485(14) nm excitation and 535(25) nm emission wavelengths was measured on an EnVision (Perkin Elmer) plate reader. Plate reads were normalized relative to the control inhibitor (0.29 uM artemisinin) and vehicle (DMSO) wells present on each plate and then corrected by an algorithm using vehicle-only control plates at the beginning and end of the compound plate stack.
On the technique in general: qHTS replaces the single test concentration by a dilution series.
`COc1cc2c(Nc3ccc(NC(=O)c4ccccc4)cc3)ncnc2cc1OCCCN1CCOCC1`: the Potency is 749 nM (active).

Consider `Cc1cccc(C)c1OCC(=O)N[C@@H](Cc1ccccc1)[C@@H](O)C[C@H](Cc1ccccc1)NC(=O)[C@H](C(C)C)N1CCCNC1=O`, for which the “activity change, negative = inhibition” value was -98.3%.

`C[C@H]1Cc2c([nH]c3cc(Cl)c(F)cc23)[C@@]2(N1)C(=O)Nc1ccc(Cl)cc12`: the “activity change, negative = inhibition” value was -103%.

Turning to `C[C@@H]1Cc2c([nH]c3cc(Cl)c(F)cc23)[C@]2(N1)C(=O)Nc1ccc(Cl)cc12`, the “activity change, negative = inhibition” value was -101%.

On to `CCCCCCCCCCOc1cc2c(=O)c(C(=O)OCC)c[nH]c2cc1OCC`, for which the “activity change, negative = inhibition” value is -98.2%.

As to `CC(C)N=C(N)N=C(N)Nc1ccc(Cl)cc1`, the “activity change, negative = inhibition” value was 190%.

For `Cn1cncc1[C@@](N)(c1ccc(Cl)cc1)c1ccc2c(c1)c(-c1cccc(Cl)c1)cc(=O)n2C`, the “activity change, negative = inhibition” value was 193%.

For `CNC(=O)c1cc(Oc2ccc(NC(=O)Nc3ccc(Cl)c(C(F)(F)F)c3)cc2)ccn1`, the “activity change, negative = inhibition” value was 183%.

On to `O=C(O)c1cn(C2CC2)c2cc(N3CCNCC3)c(F)cc2c1=O`, for which the “activity change, negative = inhibition” value was -13.3%.

In the case of `COCC(=O)O[C@]1(CCN(C)CCCc2nc3ccccc3[nH]2)CCc2cc(F)ccc2[C@@H]1C(C)C`, the “activity change, negative = inhibition” value was -101%.

In the case of `COC(=O)C1C2CC3c4[nH]c5cc(OC)ccc5c4CCN3CC2CC(OC(=O)c2cc(OC)c(OC)c(OC)c2)C1OC` (configuration not stated), the “activity change, negative = inhibition” value was 196% [at 57.5 µM].

On to `C[C@@H]1[C@@H](C(=O)C[C@H]2O[C@@H]3O[C@]4(C)CC[C@@H]5[C@H](C)CC[C@@H]([C@H]2C)[C@@]35OO4)O[C@@H]2O[C@]3(C)CC[C@H]4[C@H](C)CC[C@@H]1[C@@]24OO3`, for which the Potency was 1.3 nM (active).

In the case of `COc1ccc2nc3cc(Cl)ccc3c(Nc3cc(CN4CCCC4)c(O)c(CN4CCCC4)c3)c2n1`, the “activity change, negative = inhibition” value was -103%.

Turning to `C/C(=C\c1csc(C)n1)[C@@H]1C[C@@H]2O[C@]2(C)CCC[C@H](C)[C@H](O)[C@@H](C)C(=O)C(C)(C)[C@@H](O)CC(=O)O1`, the “activity change, negative = inhibition” value was 24.3%.

For the compound `CN([C@@H](Cc1ccc(OS(=O)(=O)c2cccc3cnccc23)cc1)C(=O)N1CCN(c2ccccc2)CC1)S(=O)(=O)c1cccc2cnccc12`, the “activity change, negative = inhibition” value was 200%.

For `CC[C@@H](C)[C@H]1O[C@]2(CC[C@H]1C)C[C@@H]1C[C@@H](CC=C(C)[C@@H](O[C@H]3C[C@H](OC)[C@@H](O[C@H]4C[C@H](OC)[C@@H](O)[C@H](C)O4)[C@H](C)O3)[C@@H](C)C=CC=C3CO[C@@H]4[C@H](O)C(C)=C[C@@H](C(=O)O1)[C@]34O)O2`, the “activity change, negative = inhibition” value was -103%.

For the compound `CC(C)(C)c1cc(O)c(CN)c(C(C)(C)C)c1`, the “activity change, negative = inhibition” value was 180%.

For `CNCCC(Oc1ccccc1OC)c1ccccc1` (configuration not stated), the “activity change, negative = inhibition” value is -94%.

Take `CC(=O)N(O)CCCP(=O)(O)O`: the “activity change, negative = inhibition” value was -91.8%.

Regarding `OB1OCc2cc(F)ccc21`, the “activity change, negative = inhibition” value is 5.84%.

On to `COc1cc(NC(C)CCCN)c2ncccc2c1` (configuration not stated), for which the “activity change, negative = inhibition” value was 193% [at 14.2 µM].

For the compound `Cc1c2oc3c(C)ccc(C(=O)NC4C(=O)NC(C(C)C)C(=O)N5CCCC5C(=O)N(C)CC(=O)N(C)C(C(C)C)C(=O)OC4C)c3nc-2c(C(=O)NC2C(=O)NC(C(C)C)C(=O)N3CCCC3C(=O)N(C)CC(=O)N(C)C(C(C)C)C(=O)OC2C)c(N)c1=O` (configuration not stated) (I: TVP[Sar][NMeV] / II: TVP[Sar][NMeV]; ester I:1-I:C, II:1-II:C; linker I:N-II:N via Actinocin(9to1); configuration not given here), the Potency is 2.4 nM (active).

For the compound `C=Cc1c(C)c2cc3nc(cc4[nH]c(cc5nc(cc1[nH]2)C(C)=C5CCC(=O)OC)c(CCC(=O)O)c4C)[C@@]1(C)C3=CC=C(C(=O)OC)[C@H]1C(=O)OC`, the Potency is 359 nM (active).

As to `COc1cc(C=CC(=O)CC(=O)C=Cc2ccc(O)c(OC)c2)ccc1O`, the Potency is 5300 nM (active).

On to `Cc1oncc1C(=O)Nc1ccc(C(F)(F)F)cc1`, for which the “activity change, negative = inhibition” value is -19.1%.

Regarding `CCOc1ccccc1O[C@H](c1ccccc1)[C@H]1CNCCO1`, the “activity change, negative = inhibition” value is 201%.

Consider `C=CCON=C(C[C@H]1O[C@@H]2O[C@]3(C)CC[C@@H]4[C@H](C)CC[C@@H]([C@H]1C)[C@@]24OO3)[C@H]1O[C@@H]2O[C@]3(C)CC[C@H]4[C@H](C)CC[C@@H]([C@@H]1C)[C@@]24OO3`, for which the “activity change, negative = inhibition” value was 197%.

Regarding `C[C@H]1c2cccc(O)c2C(O)=C2C(=O)[C@]3(O)C(O)=C(C(N)=O)C(=O)[C@@H](N(C)C)[C@@H]3[C@@H](O)[C@@H]21`, the “activity change, negative = inhibition” value was -96.4%.

Take `C[C@@H]1[C@@H](CC(C[C@H]2O[C@@H]3O[C@]4(C)CC[C@@H]5[C@H](C)CC[C@@H]([C@H]2C)[C@@]35OO4)C(=O)NCc2ccc(F)cc2)O[C@@H]2O[C@]3(C)CC[C@H]4[C@H](C)CC[C@@H]1[C@@]24OO3` (some centres not stated): the “activity change, negative = inhibition” value is -100%.

With `CCN(CC)CCOc1ccc2c(=O)c3ccc(Cl)cc3n(CCN(CC)CC)c2c1`, the Potency was 1330 nM (active).

As for `CN1CCN(CCCN2c3ccccc3Sc3ccc(S(=O)(=O)N(C)C)cc32)CC1`, the Potency is 1140 nM (active).

`C[N+]1(C)CCC(=C(c2ccccc2)c2ccccc2)CC1`: the “activity change, negative = inhibition” value is -90.3% [at 14.2 µM].

With `C[C@@H]1CC[C@H]2[C@@H](C)C(=O)O[C@@H]3OC4(C)CC[C@@H]1C32OO4` (some centres not stated), the “activity change, negative = inhibition” value was 171% [at 57.5 µM].

Take `O=CN(O)CCCP(=O)(O)O`: the “activity change, negative = inhibition” value was -91.1%.

As for `CCc1nc(N)nc(N)c1-c1ccc(Cl)cc1`, the “activity change, negative = inhibition” value was -2.13%.

With `Cc1nc2c(C#N)cccc2n1-c1ccc(C(=O)NC2CC2)s1`, the “activity change, negative = inhibition” value is 179%.

Consider `O=C(C[C@@H]1NCCC[C@@H]1O)Cn1cnc2ccccc2c1=O`, for which the “activity change, negative = inhibition” value was -101%.
